Reference: PubChem BioAssay (NCATS)
Inconclusive results are not listed. Unmarked numbers belong to inactive results. Activity calls are given as the source filed them. The call rests on the fitted dose curve; in most records, active means well fitted curve in the direction sought with a large enough effect; inconclusive means small, poorly fitted or top-dose-only effect, or another doubt; inactive means no such curve, though single readings can be large; an effect the other way counts as inactive or inconclusive.

Each compound was assayed against Aldehyde dehydrogenase, mitochondrial (Homo sapiens) (UniProt P05091) (assay: qHTS for Inhibitors of the Aldehyde Dehydrogenase Family (ALDH2) Primary screen (AID 2061308; further: nearly all actives have a fitted effect of over 55% in size;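 on activity change, negative = inhibition: plate controls were vehicle for no effect and reference inhibitor for full effect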)). Conditions: ALDH2 enzyme inhibition qHTS, 1536-well; series mostly up to 56 µM; activity change, negative = inhibition: at the top concentration.
Potency means the concentration at half of the fitted maximal effect.

Row | Structure (SMILES) | activity change, negative = inhibition | Potency
1 | O=S1(=O)N=C(Oc2ccccc2-c2ccccc2)c2ccccc21 | -3.82% | 
2 | N#Cc1ncc(C(=O)OCC(=O)NC2C3CC4CC(C3)CC2C4)cn1 (stereo not drawn) | -3.56% | 
3 | O=C(O)CCCCCNC(=O)CSc1nnc(-c2ccc([S+](=O)([O-])N3CCCC3)cc2)n1-c1ccccc1 | -5.84% | 
4 | Cc1cnc(-c2ccccc2C(C)C)nc1NCc1ccc(-c2ccc(F)nc2)cc1 | 5.29% | 
5 | COC(=O)C1CCN(C(=O)c2ccc3c(c2)ncn3-c2cccc(C)c2)CC1 | -6.75% | 
6 | COc1ccc(NS(=O)(=O)c2ccc(C)cc2)c(C(=O)Nc2nc(-c3ccccc3)cs2)c1 | -7.44% | 
7 | COc1ccc(C2NC(=O)c3ccccc3N2)cc1COc1c(C)cc(NC(C)=O)cc1C (stereo not drawn) | 3.05% | 
8 | CC(C)(C)OC(=O)N1CCN(c2ccc(NCc3ccc(-c4ccc(C#N)cc4)nc3)cc2)CC1 | -14.6% | 
9 | c1nc(NCC2CCCCO2)c2cc(-c3ccc4c(c3)OCO4)ccc2n1 (stereo not drawn) | -10.4% | 
10 | COc1ccc(CCc2nc3c(C)c(-c4c(C)noc4C)c(C)cc3n2CCN2CCOCC2)cc1 | 7.04% | 
11 | O=C(/C=C/c1cccs1)Nc1cccc([S+](=O)([O-])Nc2ccccc2F)c1 |  | inactive
12 | COc1cccc(C2c3c(ncn(-c4ccccc4SC)c3=N)Oc3ccc4ccccc4c32)c1 (stereo not drawn) | 5.31% | 
13 | CC(C)Oc1cccc(-c2csc(N3CCC(C(N)=O)CC3)n2)c1 | 6.28% [at 171 µM] | 
14 | O=C(Cc1ccc(Cl)c(Cl)c1)Nc1ccc([S+](=O)([O-])Nc2ccc([N+](=O)[O-])cc2)cc1 | -11.3% | 
15 | C[C@@H]1CC[C@]2(C)C(C[C@@H](O)[C@H](O)[C@]23CO3)[C@@]1(C)CCc1ccoc1 (stereo partly drawn) | 2.72% | 
16 | CC(=O)N1CCCc2cc(S(=O)(=O)Nc3ccc(C)c(C)c3)ccc21 | 11.4% | 
17 | Cc1cc(-c2nnc3n2CCCCC3)c(C)n1-c1ccc([N+](=O)[O-])cc1 | -15.5% | 
18 | CN1CCN(c2cccc(Nc3nn4c(=O)c5ccc(N(C)C)cc5nc4s3)c2)CC1 | -19.1% | 
19 | C=C(C)C(=O)OC1[C@@H]2C(=C)C(=O)O[C@@H]2C[C@@H](C)[C@@H]2C=CC(=O)[C@@]12C (stereo partly drawn) | 6.91% | 
20 | CCOC(=O)C1CCN(C(=O)CNC(=O)Nc2ccccc2Cl)CC1 | -3.53% | 

Row | Structure (SMILES) | activity change, negative = inhibition | Potency
21 | Cc1c(C(=O)OCC2CC2)[nH]c2c1C(=O)CC(c1ccco1)C2 (stereo not drawn) | -25% | 
22 | Cc1ccc(NS(=O)(=O)c2ccc3c(c2)C(Cl)(Cl)C(=O)N3)cc1C | -6.36% | 
23 | COc1nccc(-c2nc(Nc3ccc(F)c(F)c3)c3ccccc3n2)c1OC | -18.6% | 
24 | COc1cccc(C2c3c(ncn(-c4cccc(OC)c4)c3=N)Oc3ccc4ccccc4c32)c1 (stereo not drawn) | 10.5% | 
25 | Cc1ccc(-c2ccc(=O)n(CC(=O)NCCc3ncc[nH]3)n2)cc1 | -9.11% | 
26 | COc1ccc(S(=O)(=O)Nc2cc(OC)cc3cccnc23)cc1 | -19.3% | 
27 | c1ccc(CNc2ccc(N3CCOCC3)cc2)cc1 | -17.4% | 
28 | Cc1c(Br)cc(F)c([S+](=O)([O-])N2CCN([S+](=O)([O-])c3ccc4c(c3)OCCO4)CC2)c1F | -3.84% | 
29 | O=C(Nc1ccc([S+](=O)([O-])Nc2nccs2)cc1)c1ncn[nH]1 | -7.29% | 
30 | N#Cc1c(-c2cccc([N+](=O)[O-])c2)no[n+]1[O-] |  | 7.94 µM (active)
31 | Cc1ccc(NS(=O)(=O)c2cc3c(cc2N[C@@H](C)CO)NC(=O)CC3)cc1Cl | -7.61% | 
32 | COC(=O)c1ccc(O)c2ncc(-c3ccc(C(=O)NCCCN(C)C)cc3)cc12 | 14.1% | 
33 | CN1CCCC1CCNc1ncnc2ccc(-c3ccc4c(c3)OCO4)cc12 (stereo not drawn) | 10.7% | 
34 | O=C1c2ccccc2NC(c2ccc(-c3ccc(C(F)(F)F)cc3)o2)N1O (stereo not drawn) |  | 4.47 µM (active)
35 | CC(C)CC(=O)O[C@@H]1OC=C(CO[C@@H]2O[C@H](CO[C@@H]3O[C@H](CO)[C@@H](O)[C@H](O)[C@H]3O)[C@@H](O)[C@H](O)[C@H]2O)[C@H]2C[C@H](O)[C@@H](CO)[C@@H]12 | 4.6% [at 16.9 µM] | 
36 | Cc1csc(CNc2ncnc3ccc(-c4cccc(Cl)c4)cc23)c1 | -1.43% | 
37 | CC(=O)Nc1ncc(S(=O)(=O)Nc2cnccc2C(=O)Nc2nc(-c3ccccc3)cs2)s1 | -16.1% | 
38 | CCCn1c(-c2ccc(F)cc2)nc2c(NCCN3CCCC3)nc(C)nc21 | 7.61% | 
39 | O=C1CCCC2=C1C(c1ccccc1)N=C(Nc1nc3ccccc3o1)N2 (stereo not drawn) | 0.937% | 
40 | Cc1c(P(=S)(c2ccccc2)c2ccccc2)[n+]2ccccc2n1CCCCCc1ccccc1 | 19% | 

Each compound was assayed against Retinal dehydrogenase 2 (Homo sapiens) (UniProt O94788) (assay: qHTS for Inhibitors of the Aldehyde Dehydrogenase Family (ALDH1A2) Confirmation screens (AID 2061314; further: nearly all actives have a fitted effect of over 65% in size; on activity, negative = inhibition: on the % scale 0 is the no-effect control and ±100 the full control effect)). Conditions: ALDH1A2 enzyme inhibition qHTS confirmation; series mostly up to 45.9 µM; activity, negative = inhibition: at the top concentration.

Row | Structure (SMILES) | activity, negative = inhibition | Potency
41 | CC(C)(C)OC(=O)N1CCN(c2ccc(NCc3ccc(-c4ccc(C#N)cc4)nc3)cc2)CC1 | 2.46% | 
42 | c1nc(NCC2CCCCO2)c2cc(-c3ccc4c(c3)OCO4)ccc2n1 (stereo not drawn) |  | 22.5 µM (active)
43 | Cc1cc(-c2nnc3n2CCCCC3)c(C)n1-c1ccc([N+](=O)[O-])cc1 |  | 22.5 µM (active)
44 | CN1CCN(c2cccc(Nc3nn4c(=O)c5ccc(N(C)C)cc5nc4s3)c2)CC1 |  | 14.2 µM (active)
45 | Cc1c(C(=O)OCC2CC2)[nH]c2c1C(=O)CC(c1ccco1)C2 (stereo not drawn) |  | 8.96 µM (active)
46 | Cc1ccc(NS(=O)(=O)c2ccc3c(c2)C(Cl)(Cl)C(=O)N3)cc1C |  | 3.18 µM (active)
47 | COc1ccc(S(=O)(=O)Nc2cc(OC)cc3cccnc23)cc1 |  | 1.42 µM (active)
48 | c1ccc(CNc2ccc(N3CCOCC3)cc2)cc1 |  | 12.7 µM (active)
49 | N#Cc1c(-c2cccc([N+](=O)[O-])c2)no[n+]1[O-] |  | 5.04 µM (active)
50 | Cc1ccc(NS(=O)(=O)c2cc3c(cc2N[C@@H](C)CO)NC(=O)CC3)cc1Cl |  | 22.5 µM (active)
51 | O=C1c2ccccc2NC(c2ccc(-c3ccc(C(F)(F)F)cc3)o2)N1O (stereo not drawn) |  | 22.5 µM (active)
52 | CC(=O)Nc1ncc(S(=O)(=O)Nc2cnccc2C(=O)Nc2nc(-c3ccccc3)cs2)s1 |  | 10.1 µM (active)
53 | O=C1CCCC2=C1C(c1ccccc1)N=C(Nc1nc3ccccc3o1)N2 (stereo not drawn) | -30.6% | 
